Among the data in PubChem BioAssay AID651871 (Sanford-Burnham Center for Chemical Genomics, 2012) are activity (protection/inhibition) values, retold here.

Several values for one entry are separate records, joined by “and”; a condition that tells them apart may be missing. Equal values may be shown once.

The test system of the assay is H9c2. Nature of the assay: protection of cardiomyocytes from stress damage, SAR follow-up, cell-based, panel, H9c2 and HL-1, ATP luminescence, set 2 (AID 651871).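 Further: cells exposed to stressor for 2 h before ATP readout; reference of the scale not given here.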 The settings on record: H9c2/HL-1 cardiomyocytes, 2-deoxyglucose stress, with 2-deoxyglucose; run 5, at 79 µM (top of the series).
For `COc1ccc2nc(-c3cc(OC)c(OC)c(OC)c3)cc(C(=O)NCC(=O)Nc3ccc(C(C)=O)cc3)c2c1`, the activity (protection/inhibition) turned out to be 70.9%.

With `COc1ccc2c(c1OC)C(=O)N1c3ccccc3C(=O)N(Cc3cccc(Cl)c3Cl)C21` (stereo not drawn), the activity (protection/inhibition) was 88% and 69.1% and -5.13%.

Take `CCOC(=O)c1cccc(NC(=O)CNC(=O)c2cc(-c3cc(OC)c(OC)c(OC)c3)nc3ccccc23)c1`: the activity (protection/inhibition) is 97.3%.
